Data on 39 sequences can be found in the OligoGym collection.
Note: reference of the scale not given here.

The first test addresses ITGAM. In words: pooled miR-30 sensor sort-seq; sequence = guide strand. The following applies: shRNA.
Regarding TTAAACAAGATCTCAGCTGTGC, the sensor-assay potency score (higher = more potent) amounted to 0.114.

Sequence TTGAACTCCATGATTGCCTTGA returned a sensor-assay potency score (higher = more potent) of 0.856.

TTAGAGTCTACATCAAACGTGA yielded a sensor-assay potency score (higher = more potent) of 0.224.

The sequence TTCATGTCTGAATCCACTCTGG returned a sensor-assay potency score (higher = more potent) of 0.203.

TTGATGTACCAGTCAAACGAGA: the sensor-assay potency score (higher = more potent) was -0.909.

The next test deals with ITLN1. Described as above. The following applies: shRNA.
As to TGCACTAGGACATTCGTCTTTG, the sensor-assay potency score (higher = more potent) was -0.456.

TTTCACTGGATATTTCTGGTAG had a sensor-assay potency score (higher = more potent) of 0.272.

On to TCGTCTTTGATTTCCTTGCAGC, for which the sensor-assay potency score (higher = more potent) was -0.887.

In the case of TAGACCACAGGGATCACCGGGC, the sensor-assay potency score (higher = more potent) amounted to 0.112.

Turning to TGAACTGAACAAATCCCGCAGT, the sensor-assay potency score (higher = more potent) turned out to be 0.114.

TTGTCAGTCCAACACTTTCCTT: the sensor-assay potency score (higher = more potent) was -1.43.

As to TTAGCCTCATCTGTACTCCATC, the sensor-assay potency score (higher = more potent) was -0.855.

TGTCAGTCCAACACTTTCCTTC showed a sensor-assay potency score (higher = more potent) of 0.0274.

For TTCGTCTTTGATTTCCTTGCAG, the sensor-assay potency score (higher = more potent) worked out at 0.319.

Take TTCCATATCCACTCCAATCAAA: the sensor-assay potency score (higher = more potent) is -1.07.

ATGCACTAGGACATTCGTCTTT: the sensor-assay potency score (higher = more potent) was -0.936.

Consider TAACATTCTAGCTACTGGGTAA, for which the sensor-assay potency score (higher = more potent) is -0.292.

The next test deals with ITPRIP. The test is described as above. The following applies: shRNA.
In the case of TAAGGCAGCATGAAACACCAAG, the sensor-assay potency score (higher = more potent) was -0.493.

Sequence TTAGAAGCAGCTTTGGTGCAGA gave a sensor-assay potency score (higher = more potent) of 0.222.

TTGAGCATCTCATAGAAGGAGT: the sensor-assay potency score (higher = more potent) was -0.45.

TTGAAGGGCATGAACTTCCCTG returned a sensor-assay potency score (higher = more potent) of 0.113.

Regarding TTGATCTTCAGGGACCCCGGGC, the sensor-assay potency score (higher = more potent) was -0.883.

On to TTGGTCTTGCCGCAGATGCAGC, for which the sensor-assay potency score (higher = more potent) is -1.52.

Turning to TAGGAGGTGCAGTAGGGCCGTC, the sensor-assay potency score (higher = more potent) was -0.656.

As for TTCTTCTGGAGCAAGCTCTTCT, the sensor-assay potency score (higher = more potent) was -0.26.

For TTTAGTGTCGTCCTGAGGAAGT, the sensor-assay potency score (higher = more potent) was -0.751.

For TGAACGGAACTTGATCTTCAGG, the sensor-assay potency score (higher = more potent) is -1.39.

As to TTTTCAGTGAACTTTCTCCTGG, the sensor-assay potency score (higher = more potent) was -0.029.

Turning to TTCAAGTACAGACTGGATCTGG, the sensor-assay potency score (higher = more potent) worked out at 0.622.

The target of the next test is JAM3. The test is described as above. The following applies: shRNA.
With TTCTGAATGAGTGTCTAGCTCT, the sensor-assay potency score (higher = more potent) is -0.216.

For TAGCAGAGGTATGTGCACGTGC, the sensor-assay potency score (higher = more potent) is -0.388.

In the case of TTTCCTTGCGGTCATTTCGAGC, the sensor-assay potency score (higher = more potent) is -1.23.

Consider TTCACTTGCACAGTTAACTCGA, for which the sensor-assay potency score (higher = more potent) was 0.721.

Sequence TTCATCTTGAATTTTCTTCCAC yielded a sensor-assay potency score (higher = more potent) of 0.166.

Turning to TTCCACACTTTCAAATTCCTGT, the sensor-assay potency score (higher = more potent) stood at 0.0526.

For the sequence TTGATGAAGTAGCCACGTCTGT, the sensor-assay potency score (higher = more potent) is -0.852.

Consider TGAGTGTCTAGCTCTGTCCGAG, for which the sensor-assay potency score (higher = more potent) was -0.68.

TAGAGTAAGAAGAGTAGTGGTC gave a sensor-assay potency score (higher = more potent) of 0.457.

Consider TTGTTGATGAAGTAGCCACGTC, for which the sensor-assay potency score (higher = more potent) is -0.698.
